Compound activity as filed in PubChem.
Rab9 promoter act = Rab9 promoter activation. Huh7 Rab9 promoter-luciferase reporter, luminescence, 24 h. Potency, µM (titrated, usually from 9.22 µM), usual class: activators. actives 2.8% (n = 320,000). AID 485297; further: nearly all actives have a fitted effect of over 60% in size
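Luminescence from Amplite-detected luciferase (10 minutes, ambient) reports Rab9 promoter activation. Before that, stable Rab9-luciferase Huh7 cells (1500/well, reduced-serum OP-MEM I plus 10% FBS) were exposed to compound for 24 hours at 37C.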
ELG1 genotox = genotoxicity induction in ELG1-luciferase HEK293T cells; HEK293T ELG1-luciferase reporter, luminescence, 16 h; Potency, µM (series often up to 46 µM), usual class: activators; actives 1.3% (n = 330,000); AID 504466; further: nearly all actives have a fitted effect of over 60% in size
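Quantitative HTS format in 1536-well plates. HEK293T ELG1-luciferase reporter cells receive test compound and are incubated 16 hr at 37 °C, 5% CO2; ONE-Glo added, 30 min room temperature, then luminescence read.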
SMN2 splice up = SMN2 splice variant enhancement; actives 2.8% (n = 210,000); AID 1458; Potency, µM (series often up to 46.1 µM), actives largely listed as activators; HEK293 SMN2-luciferase splicing reporter, luminescence, 30-36 h; further: nearly all actives have a fitted effect of over 55% in size
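HEK293 cells carry an SMN2 […]–luciferase reporter in which exon 7 inclusion puts luciferase in frame. Cells were plated 10-12 h before compound addition, then incubated 30-36 h at 37C. ONE-Glo luminescence was read; sodium butyrate at 4.5 mM final served as control.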
FLuc modulator = inhibits or activates purified firefly luciferase, miR-21 counter-screen. P08659. purified FLuc, Km substrates, luminescence inhibition. Potency, µM (top dose mostly 57.5 µM), usual class: inhibitors. actives 6.9% (n = 360,000). AID 588342; further: nearly all actives have a fitted effect of over 55% in size
Target sequence (P08659 whole entry, looked up): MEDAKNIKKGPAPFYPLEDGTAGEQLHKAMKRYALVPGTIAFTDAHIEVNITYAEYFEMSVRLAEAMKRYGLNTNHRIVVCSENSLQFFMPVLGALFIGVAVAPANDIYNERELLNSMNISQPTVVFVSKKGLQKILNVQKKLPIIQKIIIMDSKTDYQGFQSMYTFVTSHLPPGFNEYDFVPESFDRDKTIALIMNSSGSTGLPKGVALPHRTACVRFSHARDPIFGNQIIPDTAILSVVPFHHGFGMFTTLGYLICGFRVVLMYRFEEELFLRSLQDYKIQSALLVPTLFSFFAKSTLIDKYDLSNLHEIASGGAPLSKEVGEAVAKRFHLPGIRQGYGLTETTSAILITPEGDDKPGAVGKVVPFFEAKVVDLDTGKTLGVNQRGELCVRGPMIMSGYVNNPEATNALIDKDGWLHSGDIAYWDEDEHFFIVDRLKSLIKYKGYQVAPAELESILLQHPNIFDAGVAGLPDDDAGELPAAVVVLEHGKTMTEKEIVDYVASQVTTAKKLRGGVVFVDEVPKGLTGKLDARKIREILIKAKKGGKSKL
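Biochemical qHTS of compounds, final roughly 60 µM downward over six points, against 10 nM purified firefly luciferase using Km concentrations of substrates (10 uM D-luciferin, 10 uM ATP) in Tris acetate pH 7.5 buffer; luminescence output.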
p53 reactivator = re-activators of mutant p53; H1299 p53-A138V BP100-luciferase reporter, luminescence, 24 h; Potency, µM (top dose mostly 92.2 µM), hits mostly activators; actives 0.063% (n = 320,000); AID 504706; further: nearly all actives have a fitted effect of over 45% in size
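p53-null H1299 cells stably carrying temperature-sensitive p53-A138V and a BP100-luciferase reporter were pinned with compounds (4-point, 1:5 series) and held 24 hrs at 37 deg C. Luminescence was read 10 min after detection reagent.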
NPC1 promoter act = activators of NPC1 promoter | actives 2.4% (n = 320,000) | Potency, µM (titrated, usually from 9.22 µM), usual class: activators | Huh7 NPC1 promoter luciferase reporter, 24 h; further: nearly all actives have a fitted effect of over 60% in size
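Luciferase expression driven by the NPC1 promoter was measured in stably transfected Huh7 cells after a 24 h compound incubation, using a luciferase reagent and a luminescence read.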
Numbers stand for hits; n = inactive; u = inconclusive; x = no result given; [ ] = dose if it differs, or a comment. An excerpt weighted towards active compounds, which were near 7.4% of everything screened. The call rests on the fitted dose curve; in most records, active means well fitted curve in the direction sought with a large enough effect; inconclusive means small, poorly fitted or top-dose-only effect, or another doubt; inactive means no such curve, though single readings can be large; an effect the other way counts as inactive or inconclusive.

SMILES	Rab9 promoter act	ELG1 genotox	SMN2 splice up	FLuc modulator	p53 reactivator	NPC1 promoter act
CC(=O)Nc1sc(N/N=C\c2cccc(Cl)c2)nc1-c1cccs1	n	n	n	n	n	n
CCN(Cc1cc(Cl)cc(C)c1O)Cc1c(O)ccc2ccccc12	x	x	n[9.22 µM]	x	x	x
O=C(O)/C=C/c1ccccc1[N+](=O)[O-]	n	n	x	n	n	n
Cc1cccc(OCC(=O)Nc2ccc(C(=O)c3ccc(C(=O)O)cc3)cc2)c1	n	n	n	n	n	n
O=c1c(-c2cc(F)cc(F)c2)nc2cnc(Oc3ccccc3)nc2n1C1CC1	x	x	n	x	x	x
COC(=O)c1ccc(-c2noc(CN(Cc3ccncc3)CC3CCCO3)n2)cc1 (stereo not given)	n	n	x	n	n	n
NC(=O)c1ccc(NC(=O)c2cccc(Oc3ccccc3)c2)cc1	n	n	n	n	n	n
CC(C)NC(=O)c1[nH]nc2c1CCc1ccccc1-2	3.5µM	u	x	19µM	n	u
COC(=O)c1ccccc1NC(=S)NC(C)=O	n	n	n	n	n	n
COc1ccc(NC(=O)NC2CCCCCCC2)cc1	1.4µM	9.2µM	x	6µM	u	0.89µM
CC1CCC(N2CC(=O)N(C3CCCCC3)C(c3ccc(F)cc3)C2=O)CC1 (stereo not given)	x	x	x	n	x	x
CO/N=C(/C(=O)N[C@@H]1C(=O)N2C(C(=O)O)=CCS[C@H]12)c1cnc(N)s1	n	n	x	n	n	n
CC(CN1CCCCC1)OC(=O)c1ccc2c(c1)OCCO2 (stereo not given)	n	u	x	u	u	n
Cc1ccc(S(=O)(=O)N2CC=C(c3c(C)n(CC(=O)N4CCCC4)c4ccccc34)CC2)cc1C	x	x	n	n	x	x
CCC(C)C(=O)OC1C2CC3=C4CC(=O)OC(c5ccoc5)[C@]4(C)CCC3[C@@](C)(C2=O)C(CC(=O)OC)C1(C)C (stereo not given in full)	x	x	n	x	x	x
CCn1c(SCc2nc3ccccc3s2)nnc1-c1ccccc1	n	13µM	n	15µM	u	n
Cc1oc(-c2ccccc2)cc1C(=O)Nc1cccc(/C=C\C(=O)O)c1	n	n	x	15.1µM	n	n
Cc1nc(SC(C)C(=O)NCC2CCCO2)c2cc(-c3ccccc3)sc2n1 (stereo not given)	n	n	x	12µM	n	n
COc1ccc(-c2c(C)nn(-c3ccccc3)c2N)cc1OC	n	n	u	n	n	n
O=C(/C=C/c1ccc([N+](=O)[O-])cc1)c1cccs1	n	n	x	n	n	n
CCc1ccc(/C(C)=N/NC(=O)c2c[nH]c3ccccc23)s1	n	n	x	u	n	n
COc1cc(NC(=O)c2cc3ccccc3cc2OC)ccc1NC(=O)c1cccs1	n	n	x	n	n	n
COc1ccc(NC(=O)Cn2c(SCc3ccc(C)cc3)nc3cccnc32)cc1OC	x	x	x	0.601µM	x	x
CCOC(=O)c1c(S(=O)(=O)N2CCN(c3cc(Cl)ccc3C)CC2)c(C)n(C)c1C	x	x	x	n	x	x
CCNC(=O)/C=C/c1ccccc1[N+](=O)[O-]	n	n	n	n	n	n
SMILES	Rab9 promoter act	ELG1 genotox	SMN2 splice up	FLuc modulator	p53 reactivator	NPC1 promoter act
CCC(=O)c1ccc(OCC(=O)Nc2cccc(S(=O)(=O)N(C)c3ccccc3)c2)cc1	n	n	x	15.1µM	n	n
O=C(CSC(=S)N1CCSCC1)c1ccccc1	1.3µM	u	13µM	4.3µM	u	1.3µM
Cc1ccc(C(=O)Nc2ccc(C(=O)N/N=C/c3c[nH]c4ccccc34)cc2)cc1	n	n	n	u	n	n
CNC(=S)N/N=C/c1ccc(-c2ccc(Cl)c([N+](=O)[O-])c2)o1	n	n	x	n	n	n
O=C(OCC(=O)N1CCc2ccccc21)c1cccnc1Cl	n	u	n	11µM	u	n
Cc1ccccc1OCCCCn1cnc2ccccc21	n	n	n	19µM	n	n
CCOc1cnc(-c2ccccc2F)o1	n	n	n	17µM	n	n
COc1cccc(NC(=O)NCCC2=CCCCC2)c1	4.5µM	u	14µM	15µM	n	3.5µM
CCCCCCCCC/C(=N\O)c1ccccn1	u	u	n	16.9µM	n	u
CC(C)c1ccc(N2C(=O)N(Cc3ccccc3Cl)c3ccccc3S2(=O)=O)cc1	x	x	x	n	x	x
Cc1nn(-c2ccc(C(=O)O)cc2)c(N)c1-c1ccccc1	u	u	11.2µM	3.01µM	u	u
COc1ccc(-c2nnc(SCC(=O)c3cc(C)n(Cc4cccs4)c3C)o2)cc1	n	n	n	u	n	n
Cc1nc2ccc(NC(=O)Cc3ccc(Br)cc3)cc2s1	n	n	x	n	n	n
O=C(OC1CCCCC1)c1ccc(NC(=O)c2ccco2)cc1	3.55µM	n	u	13.5µM	u	u
NCCC[C@@H](CC(=O)N[C@@H]1CCNC[C@H]1C(=O)N[C@H](CC(=O)N[C@@H](CCC(=O)O)CC(=O)O)Cc1ccccc1)NC(=O)C[C@H](CO)NC(=O)[C@@H]1CNCC[C@H]1N	x	x	n	x	x	x
CC(=O)Nc1sc(N/N=C\c2ccc(O)cc2)nc1-c1cccs1	n	u	x	12µM	n	n
COc1cccc(C(=O)Nc2nnc(-c3cccs3)s2)c1	3.16µM	0.82µM	5.62µM	1.9µM	u	u
CC(=O)Nc1nc(COc2ccc3ccccc3c2)cs1	6.3µM	u	n	12µM	u	2.8µM
O=C(O)COc1ccc2c(c1)O/C(=C\c1cccs1)C2=O	n	n	x	1.9µM	n	n
CC(=O)Nc1cccc(C(=O)/C=C/c2ccc[nH]2)c1	u	n	x	u	n	u
Cc1ccc(C)n1-c1ccc(NC(=O)c2ccccc2)cc1	u	u	11µM	8.5µM	n	n
O=C(Nc1ccc(F)cc1)c1ccc2nsnc2c1	u	n	x	13µM	n	u
COC(=O)c1ccc(N=NNc2ccccc2)cc1	1.3µM	u	8.9µM	3.8µM	u	1.4µM
CN(C)S(=O)(=O)c1ccc(C(=O)Nc2ccccc2F)cc1	n	n	n	n	n	n
CCOc1ccc2nc(NC(=O)Cn3c(C)csc3=O)sc2c1	n	n	x	4.78µM	n	n
Cc1ccc(-n2nc(C(=O)O)c3ccccc3c2=O)cc1C	n	n	n	n	n	n
Cc1nn(-c2nc3ccccc3s2)c(C)c1Oc1ccccc1O	3.2µM	u	u	2.4µM	13µM	3.5µM
